Records with an inconclusive call do not appear. Active and inactive are the calls of the source. How the source made its calls: active means hit-call score of the fitted dose curve at least 0.9, where 1 is the maximum; inconclusive means response in the unintended direction; inactive means score below 0.9.

Chain of AR (gene 367) (P10275 whole entry, looked up): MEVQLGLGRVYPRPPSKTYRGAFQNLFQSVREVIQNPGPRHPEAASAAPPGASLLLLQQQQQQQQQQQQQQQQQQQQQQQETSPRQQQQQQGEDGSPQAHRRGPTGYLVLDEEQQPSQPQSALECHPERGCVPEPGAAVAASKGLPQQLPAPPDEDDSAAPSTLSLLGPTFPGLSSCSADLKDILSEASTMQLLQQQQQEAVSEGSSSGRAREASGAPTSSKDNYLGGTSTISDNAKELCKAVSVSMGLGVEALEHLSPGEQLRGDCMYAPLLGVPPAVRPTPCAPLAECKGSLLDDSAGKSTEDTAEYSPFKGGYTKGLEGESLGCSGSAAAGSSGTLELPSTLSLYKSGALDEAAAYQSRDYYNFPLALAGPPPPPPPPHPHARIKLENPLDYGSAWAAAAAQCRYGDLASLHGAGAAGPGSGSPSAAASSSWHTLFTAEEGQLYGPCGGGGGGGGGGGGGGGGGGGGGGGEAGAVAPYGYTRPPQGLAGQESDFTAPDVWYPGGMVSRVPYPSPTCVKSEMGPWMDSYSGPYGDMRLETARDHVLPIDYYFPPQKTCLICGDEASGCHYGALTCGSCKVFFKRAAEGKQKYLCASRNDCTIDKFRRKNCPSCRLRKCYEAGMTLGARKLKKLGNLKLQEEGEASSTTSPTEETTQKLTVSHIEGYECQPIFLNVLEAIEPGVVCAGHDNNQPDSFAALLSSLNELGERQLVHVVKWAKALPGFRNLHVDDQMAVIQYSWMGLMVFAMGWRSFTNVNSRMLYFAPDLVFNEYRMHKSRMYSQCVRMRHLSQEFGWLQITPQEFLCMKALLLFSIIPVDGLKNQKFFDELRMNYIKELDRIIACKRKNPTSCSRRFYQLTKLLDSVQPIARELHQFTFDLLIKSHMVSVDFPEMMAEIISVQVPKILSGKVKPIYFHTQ

System in one assay: not listed separately
Description: ACEA_ER_AUC_viability: ACEA Biosciences xCELLigence Real-Time Cell Analysis on Estrogen Receptor Agonism for Viability (AID 2283782).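 Further: continuous compound exposure with impedance area under curve over 80 h; hit means loss of impedance signal meaning reduced cell growth or viability.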 A digest of the protocol:
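T-47D human breast cells in phenol red-free RPMI1640 with 10% charcoal-stripped FBS were dosed with an 8-point 1:4 dilution series from 100 uM top final concentration, in duplicate. Impedance-based growth was followed for 80 h; AUC analysed versus DMSO.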
For the compound `C=CC(=O)OCCCCCCCC(C)C`, the result was inactive.
The same measure, in the same setting: the result for `CCCCCC[C@@H](O)C/C=C\CCCCCCCC(=O)OCC(O)CO` (some centres not stated) reads “inactive”.
As for `Oc1ccc(-c2ccccc2)c(Cl)c1`, the AC50 was 82.6 µM (active).
Regarding `CCN1CCCC1=O`, the outcome was inactive.
For the compound `CC/C=C\C/C=C\C/C=C\CCCCCCCC(=O)OC`, the outcome was inactive.
As to `COCC(=O)O`, the compound was classed as inactive.
Regarding `N#Cc1ccc(C(c2ccc(C#N)cc2)n2cncn2)cc1`, the compound was called inactive.
In the case of `CCCCCCOc1ccc(N)cc1`, the AC50 is 86.8 µM (active).
For the compound `CCc1cccc(C)c1N(C(=O)CS(=O)(=O)O)C(C)COC` (configuration not stated), the AC50 was 50 µM (active).
On to `CCCCCCCCCCCCCC(=O)OC(C)C`, for which the outcome was inactive.
Still for that read-out and setting: the result for `CC(C)(CO)C(O)C(=O)NCCCO` (configuration not stated) reads “inactive”; that for `O=C1CCCN1C1CCCCC1`, “inactive”.
For the compound `CN(C)c1ccc2nc3ccc(=[N+](C)C)cc-3sc2c1`, the AC50 was 16.5 µM (active).
Consider `CCC(C)C(=O)OCCc1ccccc1` (configuration not stated), for which the call was inactive.
For the compound `CC(=O)OCc1ccccc1`, the compound was called inactive.
As to `O=C(O)c1ccc2c(c1)C(=O)OC2=O`, the compound was called inactive.
For the compound `Nc1ncnc2nc[nH]c12`, the compound was classed as inactive.
For the compound `c1ccc2c(c1)[nH]c1ccccc12`, the AC50 was 36.4 µM (active).
As for `CO[Si](C)(C)OC`, the compound was called inactive.
The same measure, in the same setting: in the case of `CCCCCCCCCC(C)=O` it was “inactive”.
`CCCCCCCOC(=O)c1ccc(O)cc1`: the AC50 was 24.1 µM (active).
Still for that read-out and setting: in the case of `C=CCNCC=C` it was 50.5 µM (active).

The target in the next assay is AR (gene 367) (UniProt P10275). Nature of the assay: ACEA_AR_agonist_80hr: ACEA Biosciences xCELLigence Real-Time Cell Analysis on Androgen Receptor Agonism for Proliferation (AID 2283783).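 Further: hits increase impedance growth signal above DMSO baseline.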 In a few lines:
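22Rv1 human prostate cancer cells were seeded after preconditioning in assay medium and monitored overnight, then dosed in an eight-point 1:4 dilution series from 100 uM (≤0.5% DMSO). Impedance-based growth was read at 80 h, gain-of-signal versus DMSO.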
As to `CCCCCC[C@@H](O)C/C=C\CCCCCCCC(=O)OCC(O)CO` (some centres not stated), the compound was classed as inactive.
Same read-out and setting: in the case of `C=C1C[C@H]2[C@@H]3C=C(C)C4=CC(=O)CC[C@]4(C)[C@H]3CC[C@]2(C)[C@@]1(OC(C)=O)C(C)=O` it was “inactive”.
For `Oc1ccc(-c2ccccc2)c(Cl)c1`, the compound was classed as inactive.
For the compound `CCC[Si](OC)(OC)OC`, the compound was classed as inactive.
With `COc1cc(O)c(C(=O)c2ccccc2)cc1S(=O)(=O)O`, the AC50 was 0.0228 µM (active).
As to `O=C(O)c1ccc2c(c1)C(=O)OC2=O`, the compound was classed as inactive.
Same read-out and setting: in the case of `CN(C)Cc1cc(CN(C)C)c(O)c(CN(C)C)c1` it was “inactive”.
Regarding `Cc1ccc(C)c(OCCCC(C)(C)C(=O)O)c1`, the outcome was inactive.

System in the next assay: not listed separately
Nature of the assay: STM_H9_NormalizedViability: Cytotoxicity Assessment at 120 hours in the Stemina devTOX quickPredict H9 human embryonic stem cell (hESC)-based Assay (AID 2283784). In a few lines: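 Undifferentiated H9 hESCs kept pluripotent were exposed to compound, with media and chemical replaced every 24h. CellTiter-Fluor protease-substrate fluorescence was background-corrected and normalized per plate to the 0.1% DMSO vehicle; signal loss indicates reduced viability.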
Consider `COc1ccc(C(=O)c2ccccc2)c(O)c1`, for which the result was inactive.
Regarding `CN(C)c1ccc2nc3ccc(=[N+](C)C)cc-3sc2c1`, the AC50 was 4.5 µM (active).
On to `Oc1ccccc1Cc1ccccc1O`, for which the outcome was inactive.
As for `CC(CCC(=O)O)(c1ccc(O)cc1)c1ccc(O)cc1`, the AC50 was 0.0494 µM (active).

The target of the next assay is AR (gene 367) (UniProt P10275). Nature of the assay: ACEA_AR_antagonist_80hr: ACEA Biosciences xCELLigence Real-Time Cell Analysis on Androgen Receptor Antagonism for Proliferation (AID 2283787).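 Further: hits lower the impedance growth signal relative to DMSO.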 A digest of the protocol:
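Impedance readout (RT-CES), 80 h post-dose; loss-of-signal vs DMSO baseline. 22Rv1 cells in assay medium. Compounds: 8-pt 1:4 series, max 100 uM final, up to 0.5% DMSO; n = 2.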
With `CCCCCC[C@@H](O)C/C=C\CCCCCCCC(=O)OCC(O)CO` (some centres not stated), the compound was classed as inactive.
With `C=C1C[C@H]2[C@@H]3C=C(C)C4=CC(=O)CC[C@]4(C)[C@H]3CC[C@]2(C)[C@@]1(OC(C)=O)C(C)=O`, the AC50 is 0.152 µM (active).
Same read-out and setting: the result for `Oc1ccc(-c2ccccc2)c(Cl)c1` reads 0.56 µM (active).
Turning to `N#Cc1ccc(C(c2ccc(C#N)cc2)n2cncn2)cc1`, the call was inactive.
On the same count and under the same terms, in the case of `CCCCCCCCCCCCCC(=O)OC(C)C` it was “inactive”.
On to `COc1ccc(C(=O)c2ccccc2)c(O)c1`, for which the outcome was inactive.
The same measure, in the same setting: the result for `CC(=O)OCc1ccccc1` reads “inactive”.
For `O=C(O)c1ccc2c(c1)C(=O)OC2=O`, the result was inactive.
Same read-out and setting: in the case of `CC(=O)OC1CCCCC1C(C)(C)C` (configuration not stated) it was “inactive”.
For the compound `CCCCCCCCCC(C)=O`, the call was inactive.
On the same count and under the same terms, the result for `Cc1ccc(C)c(OCCCC(C)(C)C(=O)O)c1` reads “inactive”; that for `CCc1cccc(C)c1N`, “inactive”.
In the case of `Cc1c(C(=O)c2c[nH]n(C)c2=O)ccc(S(C)(=O)=O)c1C1=NOCC1`, the call was inactive.

(Values after PubChem BioAssay (EPA / NIEHS).)
